# Measurements published in PubChem BioAssay (Tox21).
# Results filed as inconclusive are left out. The source made the active and inactive calls. The call rests on the fitted dose curve; in most records, active means well fitted cell-killing curve with a large enough effect in the repeat runs; inconclusive means weak or mixed curves, or effect the other way; inactive means flat fitted curve, though single readings scatter.
# Experiment: cAMP Responsive Elements (CRE) small molecule antagonists, cell-based qHTS assay: qHTS cell viability counter screen (AID 2060913); further: nearly all actives have a fitted effect of over 40% in size
# Conditions: CRE-bla HEK293T viability, CellTiter-Glo luminescence, 5 h; series mostly up to 92.4 µM; viability change, negative = cytotoxic: at the top concentration
# Excerpt: U.S. Tox21 Program National Center for Advancing Translational Sciences [NCATS] Division of Preclinical Innovation [DPI] U.S. Environmental Protection Agency [EPA] National Institutes of Environmental Health Sciences [NIEHS] National Toxicology Program [NTP] U.S. Food and Drug Administration [FDA] Tox21 Assay Overview: CREB (cyclic-AMP Responsive Element Binding Protein) is a cellular transcription factor. It binds to certain DNA sequences called cAMP Responsive Elements (CRE) and regulates the transcription of the genes. […] This cell line can be used to find agonists/antagonists of the cyclic AMP signaling pathway. The activation of the report gene under culture conditions can be detected by fluorescence intensity. This cell line has been used to screen the Tox21 10K compound library to identify agonists that induce oxidative stress. The cytotoxicity of the Tox21 compound library against the CRE-bla cell line was tested in parallel by measuring the cell viability using CellTiter-Glo assay (Promega, Madison, WI) in the same wells.
# Tox21 Assay Protocol Summary: CRE-bla Hek 293T cells were suspended in assay medium (DMEM containing 10% dialyzed FBS, 0.1 mM NEAA, 1 mM sodium pyruvate and 25 mM HEPES) and dispensed at 2,000 cells/4 uL /well into 1536-well black wall/clear bottom plates using a Multidrop Combi (ThermoFisher Scientific, Waltham, MA) dispenser. After the assay plates were incubated at 37 C/5% CO2 for 18 hrs, 23 nL of compounds dissolved in DMSO, positive controls or DMSO only was transferred to the assay plate by a pintool workstation (Kalypsys, San Diego, CA), followed by addition of 1 uL of 1.25uM NKH477 (0.25 uM as final concentration) in assay medium using a Flying Reagent Dispenser (Aurora Discovery, San Diego, CA). The plates were incubated at 37 C and 5% CO2 for 3 hrs. Then 1 uL of LiveBLAzer B/G FRET substrate (Invitrogen, Carlsbad, CA) was added to each well using Bioraptr Flying Reagent Dispenser (FRD, Aurora Discovery, San Diego, CA). The plates were incubated at room temperature for 2 h, then fluorescence intensities were measured using an Envision plate reader (PerkinElmer, Shelton, CT) at Excitation 405nm, Emission 460nm and 530nm. The % activity was determined from the ratio of 460nm/530nm. For cell viability readout that measures cytotoxicity, 4 uL /well of CellTiter-Glo reagent was added into the assay plates using Bioraptr FRD. After 30 min incubation at room temperature, the luminescence intensity in the assay plates was measured using a ViewLux (PerkinElmer, Shelton, CT) plate reader.
# On the % scale 0 is the no-effect control and ±100 the full control effect; potency means the concentration at half of the fitted maximal effect.
Compound,"viability change, negative = cytotoxic",Potency
CCCCCCCCBr,-9.31% (inactive),
CC(O)(CS(=O)(=O)c1ccc(F)cc1)C(=O)Nc1ccc(C#N)c(C(F)(F)F)c1 (stereo not given),0.443% [at 42.5 µM] (inactive),
O=P(OCC(Br)CBr)(OCC(Br)CBr)OCC(Br)CBr (stereo not given),,inactive
N#CCCC#N,-5.59% (inactive),
CCOc1cccc(C2(N3CCN(c4ccccc4)CC3)CCC(C)CC2)c1 (stereo not given),4.25% (inactive),
CCCCCCCCSC(=O)Oc1cc(Cl)nnc1-c1ccccc1,2.5% (inactive),
CCOP(O)OCC,-1.76% (inactive),
Clc1ccccc1-c1ccccc1Cl,19.3% (inactive),
CCOC(=O)CC(=O)CCl,0.0717% (inactive),
Clc1cc(Cl)c(Cl)c(Cl)c1,7.45% (inactive),
C=CC(Cl)CCl (stereo not given),,inactive
CC1Sc2c(C(=O)O)c(=O)c3cc(F)c(N4CCNCC4)cc3n21 (stereo not given),-1.13% [at 42.5 µM] (inactive),
CN1[C@@H]2CC[C@H]1CC(O)C2 (stereo not given in full),3.25% (inactive),
Cc1ccc(OP(=O)(Oc2ccccc2)Oc2ccccc2)cc1,-7.67% (inactive),
COC(=O)c1ccccc1CS(=O)(=O)NC(=O)Nc1nc(OC)cc(OC)n1,2.07% (inactive),
Oc1ccc(I)cc1,-6.9% (inactive),
ClCCCCBr,6.21% (inactive),
O=[N+]([O-])c1cc(Cl)c(Cl)cc1Cl,-9.18% (inactive),
C[C@@H]1CC[C@H]2[C@@H](C)C(=O)O[C@@H]3O[C@@]4(C)CC[C@@H]1[C@]32OO4,0.924% [at 42.5 µM] (inactive),
Nc1ccc(Oc2ccc(N)cc2)cc1,,inactive

Compound,"viability change, negative = cytotoxic",Potency
Oc1cccc(Cl)c1,-0.325% (inactive),
O=C(CBr)OCc1ccccc1,-4.69% (inactive),
CN(C)C(=S)[S-].CN(C)C(=S)[S-].[Cu+2],,13.2 µM (active)
CC(Cl)(Cl)[N+](=O)[O-],-3.43% (inactive),
CN(C)C(=O)Nc1cccc(C(F)(F)F)c1,,inactive
Cc1ccccc1CCl,3.85% (inactive),
CN(C)C(=O)Oc1cc(OC(=O)N(C)C)cc(C(O)CNC(C)(C)C)c1 (stereo not given),3.61% [at 42.5 µM] (inactive),
CC1OC(C)OC(C)O1 (stereo not given),,inactive
O=C(Nc1ccccc1)c1ccccc1I,-4.56% (inactive),
N#Cc1ccc(O)cc1,-7.38% (inactive),
COc1ccc(/C(=C/C(=O)N2CCOCC2)c2ccc(Cl)cc2)cc1OC,-3.16% (inactive),
ClC(Cl)(Cl)C(Cl)(Cl)Cl,1.9% (inactive),
CCC(=O)O[C@H]1CC[C@H]2[C@@H]3CCC4=CC(=O)CC[C@]4(C)[C@H]3CC[C@]12C,-8.08% [at 42.5 µM] (inactive),
O=C(CCl)C(Cl)Cl,2.64% (inactive),
O=C1CN2CCOC2(c2ccccc2Cl)c2cc(Cl)ccc2N1 (stereo not given),-1.36% [at 42.5 µM] (inactive),
C[N+](C)(C)Cc1ccccc1,,inactive
C=CC(C)(CCC=C(C)C)OC(=O)c1ccccc1N (stereo not given),5.51% (inactive),
Cc1cc(-c2ccc(N)c(C)c2)ccc1N,,inactive
COP(=O)(CCC(=O)NCO)OC,1.47% (inactive),
C=CCc1cc(OC)c2c(c1)OCO2,1.16% (inactive),
